Compound activity: PubChem, National Center for Advancing Translational Sciences (NCATS)
This is a sample that favours compounds with a hit; in the whole collection about 10% have one here.
MCF10A rerep: A quantitative high throughput screen for small molecules that induce DNA re-replication in MCF 10a normal breast cells. MCF 10A DNA re-replication, Hoechst nuclear intensity, 48 h. Potency, µM (highest dose often 46.1 µM), for the others: at the highest dose activity, positive = re-replication, actives largely listed as activators. actives 2.9% (n = 350,000). AID 624296, 2012; further: % of control where 0% means no effect; nearly all actives have a fitted effect of over 50% in size
SW480 rereplic: A quantitative high throughput screen for small molecules that induce DNA re-replication in SW480 colon adenocarcinoma cells. SW480 DNA re-replication, Hoechst DNA content imaging, 48 h. Potency, µM (doses to about 46.1 µM), without a hit: at the highest dose re-replication activation, hits mostly activators. actives 1.8% (n = 340,000); further: % of control where 0% means no effect; nearly all actives have a fitted effect of over 55% in size
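Image-based DNA-content assay: after two days of treatment, nuclei were labelled with the DNA dye Hoechst and imaged, and hits were compounds raising the count of nuclei showing high fluorescence intensity.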
RORg inh: qHTS for inhibitors of ROR gamma transcriptional activity; Drosophila S2 Gal4-RORgamma UAS-luciferase reporter, 20 h; actives 5.4% (n = 310,000); Potency, µM (series often up to 53.6 µM), for the others: at the top dose activity change, negative = inhibition, usual class: inhibitors; AID 2551, 2010; further: on the % scale 0 is the no-effect control and ±100 the full control effect; nearly all actives have a fitted effect of over 60% in size
Target sequence (P51450 whole entry, looked up, the tested form may be a part): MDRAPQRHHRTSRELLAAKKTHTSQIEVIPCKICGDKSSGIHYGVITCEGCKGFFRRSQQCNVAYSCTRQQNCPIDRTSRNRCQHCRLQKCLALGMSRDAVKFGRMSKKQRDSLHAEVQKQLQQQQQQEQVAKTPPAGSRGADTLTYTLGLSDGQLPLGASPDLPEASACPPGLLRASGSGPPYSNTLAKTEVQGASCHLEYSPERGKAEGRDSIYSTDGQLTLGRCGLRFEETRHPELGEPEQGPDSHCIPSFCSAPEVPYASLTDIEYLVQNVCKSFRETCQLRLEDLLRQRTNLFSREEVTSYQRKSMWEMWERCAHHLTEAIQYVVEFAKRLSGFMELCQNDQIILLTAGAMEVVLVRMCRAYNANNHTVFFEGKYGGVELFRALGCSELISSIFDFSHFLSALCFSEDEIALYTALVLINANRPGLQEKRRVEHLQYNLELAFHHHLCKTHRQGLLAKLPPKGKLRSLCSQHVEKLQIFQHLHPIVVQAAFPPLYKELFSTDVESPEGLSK
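Drosophila S2 cells stably expressing Gal4-DBD/mouse RORγ fusion under metallothionein promoter plus UAS-luciferase; compound 1 h, then 700 uM CuSO4 induction for 20 h at ambient temperature; inhibition read as reduced luminescence.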
ELG1 repair inh: qHTS screen for small molecules that inhibit ELG1-dependent DNA repair in human embryonic kidney (HEK293T) cells expressing luciferase-tagged ELG1; Potency, µM (titrated, usually from 46.1 µM), inactives show top-dose activity change, negative = inhibition, actives largely listed as inhibitors; HEK293T ELG1-luciferase reporter, luminescence, 16 h; DNA damage induced by 5-fluorouridine; actives 2.3% (n = 330,000); further: on the % scale 0 is the no-effect control and ±100 the full control effect; nearly all actives have a fitted effect of over 55% in size
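Reporter activity after DNA damage by 5-fluorouridine is monitored. Compound-treated cells incubate 16 hr at 37 °C, then ONE-Glo is added for 30 min before luminescence reading.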
VP16 counter: VP16 counterscreen qHTS for inhibitors of ROR gamma transcriptional activity. Drosophila S2 Gal4-VP16 UAS-luciferase, luminescence, 20 h. Potency, µM (series often up to 53.6 µM), for inactives: at the top dose activity, negative = inhibition, hits mostly inhibitors. actives 3.5% (n = 310,000);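 further: Gal4-VP16 expression switched on by copper sulfate through the metallothionein promoter; on the % scale 0 is the no-effect control and ±100 the full control effect; nearly all actives have a fitted effect of over 50% in size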
Active calls of the source: *; ? = inconclusive; · = no result given; [ ] = dose if it differs, or a comment. The call rests on the fitted dose curve; in most records, active means well fitted curve in the direction sought with a large enough effect; inconclusive means small, poorly fitted or top-dose-only effect, or another doubt; inactive means no such curve, though single readings can be large; an effect the other way counts as inactive or inconclusive. Potency means the concentration at half of the fitted maximal effect.

SMILES	MCF10A rerep	SW480 rereplic	RORg inh	ELG1 repair inh	VP16 counter
COC(=O)C1=C(C)NC(C)=C(C(=O)OC)C1C(=O)OCc1nnc(-c2ccccc2Cl)o1	14%	2%	·	?	·
COc1ccccc1C(=O)N1CCN(S(=O)(=O)c2ccccc2)CC1	-16%	-6%	11µM*	-1%	-1%
CCOc1ccc(S(=O)(=O)N(CC)CC(=O)NCc2ccccn2)cc1C	4%	-2%	12%	1%	-7%
O=C(O)c1nn(CCOc2c(Cl)cccc2Cl)c(=O)c2ccccc12	?	13%	50%	?	-24%
CC(=O)Nc1ccc(C=NNc2ccc(S(=O)(=O)Nc3ccccc3C(=O)O)cc2[N+](=O)[O-])cc1	-39%	-3%	·	15%	·
O=C(NNC(=O)c1ccccc1OCc1ccccc1Cl)c1csc(N2CCOCC2)n1	1%	8%	13µM*	2%	?
Cc1ccc(NC(=O)NCc2nc3ccccc3n2C)cc1	?	21µM*	-36%	?	7%
Cc1ccccc1-n1c(SCC(=O)N(C)C2CCS(=O)(=O)C2)nnc1-c1ccncc1 (stereo unspecified)	0%	-4%	-2%	2%	-7%
CCCn1nc(NC(=O)CC)c2cc3cccc(C)c3nc21	2%	16µM*	-18%	?	2%
CCn1c(SCC(=O)Nc2cccc(C)c2)nc2nc3c(cc2c1=O)COC(C)(C)C3	7%	-3%	-26%	18µM*	8%
CC/C(=C(/c1ccccc1)c1ccc(OCCN(C)C)cc1)c1ccccc1	·	·	-40%	·	?
C/C(=N\NC(=O)c1nnn(-c2nonc2N)c1CN1CCc2ccccc21)c1ccccc1O	?	?	2.2µM*	?	4.5µM*
COc1cccc(-c2nc(NC3CCCC3)c3ccccc3n2)c1O	?	1%	30%	23µM*	-5%
CN(C)S(=O)(=O)c1ccc(NC(=O)COc2cccc3c2OC(C)(C)C3)cc1	11%	-1%	·	-25%	·
COc1cccc(C(C(=O)NC2CCCC2)N(C(=O)c2ccco2)c2ccc(-n3cnnn3)c(C)c2)c1OC (stereo unspecified)	-3%	5%	0%	-4%	-4%
O=C(NC12CC3CC(CC(C3)C1)C2)c1cc2nc(-c3ccco3)cc(C(F)(F)F)n2n1	3.7µM*	15µM*	-25%	?	?
CN(CC(=O)Nc1ccccc1Cl)C(=O)C1CCN(C(=O)c2ccc(F)cc2)CC1	-1%	3%	·	4%	·
Cc1ccc(C)c(N2CCN(C(=O)C3CCCN(c4ncnc5c4nc4n5CCCCC4)C3)CC2)c1 (stereo unspecified)	21µM*	26%	34%	13µM*	1%
CC1CCC/C=C/C(=O)c2c(O)cc(O)cc2CC(=O)O1 (stereo unspecified)	1µM*	?	?	8.2µM*	22µM*
NC(=S)NN=C1c2cc(Cl)ccc2-c2c1cc(Cl)cc2[N+](=O)[O-]	20%	?	·	·	·
CCOc1ccc2nc(N/C(N)=N/C(=S)Nc3cccc(OC)c3)nc(C)c2c1	10%	?	0.79µM*	?	?
COC(=O)c1ccccc1NC(=S)N1CCN(c2ccccn2)CC1	-2%	12%	-14%	-15%	-11%
CSc1cccc(NC(=S)Nc2cc(C)ccc2C)c1	2%	-1%	11µM*	13%	?
O=C1C(C2=NC(C(=O)O)C3C(=O)N(c4ccccc4)C(=O)C23)=C(O)c2ccccc21 (stereo unspecified)	4%	0%	11µM*	?	13µM*
Cc1ccc(Nc2[nH]c(=O)c3ccccc3c2C(=O)c2ccccc2)cc1	3%	-48%	·	·	·
SMILES	MCF10A rerep	SW480 rereplic	RORg inh	ELG1 repair inh	VP16 counter
Cc1[nH]n(-c2ccc(Br)cc2)c(=O)c1/C=N/NC(=O)c1ccccc1	-2%	?	0.28µM*	?	0.13µM*
CN(C)CC(CCCCC(CN(C)C)C(=O)c1ccccc1)C(=O)c1ccccc1 (stereo unspecified)	?	10µM*	-15%	?	1%
CCOC(=O)C1=C(c2ccccc2)NC(N)=NC1c1ccc(OCc2ccc(C(=O)OC)cc2)cc1 (stereo unspecified)	18µM*	?	-27%	15%	1%
NC(=S)N/N=C/c1coc2c(ccc3ccccc32)c1=O	-4%	16%	5.6µM*	?	7.9µM*
Cc1nc(-c2cccc(NC(=O)c3ccco3)c2)cs1	-1%	3%	32%	19%	27%
COc1ccc(CCNC(=O)C2CC(c3cc(C(F)(F)F)cc(C(F)(F)F)c3)=NO2)cc1 (stereo unspecified)	-2%	15%	-24%	2%	1%
Cc1cc(C(=O)CSc2nnc(Nc3ccccc3)s2)c(C)n1CC1CCCO1 (stereo unspecified)	27%	?	?	18µM*	9%
O=C(CCS(=O)(=O)c1cccc2nonc12)NCc1ccc(Cl)cc1	1%	-7%	23%	-16%	-6%
Cc1ccccc1NS(=O)(=O)c1ccc(C(=O)NCC(C)(C)N2CCOCC2)cc1	?	-5%	·	-17%	·
CCOC(=O)c1nnn(-c2ccc([N+](=O)[O-])cc2[N+](=O)[O-])c1C	?	7.3µM*	7.1µM*	-7%	?
O=S(=O)(Cc1ccccc1)Cc1cnc(Cl)s1	-5%	-7%	5%	9%	4%
S=C(Nc1ccc(Cl)cc1)N(CCCN1CCOCC1)Cc1cccs1	1%	-1%	13µM*	-6%	10%
CC(C)(C)OC(=O)NCCCCCNC(=O)c1[nH]cnc1C(=O)Nc1ccc(Cl)cc1	26%	4%	·	21µM*	·
C[C@H](NC(=O)c1nc[nH]c1C(=O)NCC(=O)OCc1ccccc1)C(=O)OC(C)(C)C	-6%	3%	-88%	-7%	?
COC(=O)c1oc2ccccc2c1NC(=O)c1ccccc1O	-34%	10µM*	0%	?	-8%
C/C(CCC(=O)OC[C@@H]1O[C@H](C#Cc2ccccc2)C=C[C@@H]1Oc1ccc(C)cc1)=N/OC[C@@H](C)[C@H](OCc1ccccc1)C(C)C	·	·	0%[10 µM]	·	0%[10 µM]
CCSc1nc2ccccc2n1C(=O)/C=C\c1ccc(OC)c(OC)c1	4.1µM*	8.2µM*	10µM*	?	10µM*
O=S(=O)(Nc1c(S(=O)(=O)c2ccccc2)c2nc3ccccc3nc2n1C1CCCCC1)c1ccccc1	2.9µM*	14%	-8%[10 µM]	1%	-19%
CCn1c(=O)n(CC)c2cc(N3CCCC3)c(NC(=O)c3ccccc3OC)cc21	19%	17%	24%	?	-10%
O=C(N/N=C/c1ccc(N2CCOCC2)cc1)c1ccccc1OCCOc1ccccc1	?	?	37%	16µM*	-21%
Cc1cc(C(=O)N/N=C/c2sc(N3CCOCC3)nc2-c2ccccc2)c(C)o1	?	?	?	?	1%
